The campaign covered roughly 420,000 compounds. About 50,000 (12%) were called active. About 26% were inconclusive and are not listed. What follows is part of a selection rich in actives, with near analogues and random picks from the rest. Unmarked numbers belong to inactive results. The call rests on the fitted dose curve; in most records, active means well fitted inhibition curve with a large enough effect; inconclusive means small, poorly fitted or top-dose-only effect; inactive means flat fitted curve, though single readings scatter.

Consider 53 compounds from PubChem BioAssay AID686979 (National Center for Advancing Translational Sciences (NCATS), 2013).
On the % scale 0 is the no-effect control and ±100 the full control effect; potency means the concentration at half of the fitted maximal effect.

This assay is described as follows: qHTS for Inhibitors of human tyrosyl-DNA phosphodiesterase 1 (TDP1): qHTS in cells in presence of CPT. Further: nearly all actives have a fitted effect of over 55% in size. The conditions noted are these: chicken DT40 Tdp1-/-;hTDP1 cells + 20 nM CPT, ATP luminescence, 48 h; series mostly up to 46.2 µM; activity change, negative = growth inhibition: at the top concentration. In short, it runs like this: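 Chicken DT40 Tdp1-/- cells stably complemented with human TDP1 were seeded at 400 cells/well in medium containing 20 nM camptothecin, exposed to pin-transferred compounds, and grown at 37 °C for at least 48 hr. Viability was read as ATP luminescence.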
(Quantitative high-throughput screening tests each substance at several concentrations.)
Consider `COc1ccc(NC(=O)NCCN2CCN(c3ccc(C)cc3)CC2)c(Cl)c1`, for which the “activity change, negative = growth inhibition” value is -18.8%.
On the same count and under the same terms, for `CC(C)c1ccc(CC(=O)N2CCC2(C)C(=O)NS(=O)(=O)c2ccc(C(C)(C)C)cc2)cc1` (stereo not drawn) the value was -11.2%.
`COc1ccc(OC)c(-n2cc3c(=O)n(C)c(=O)n(C)c3c2)c1`: the Potency is 16.4 µM (active).
The same measure, in the same setting: the figure for `COC(=O)COc1cccc2c(=O)n(CC(=O)NCc3ccccc3)ccc12` is 1.84 µM (active).
Turning to `Cc1ccccc1OCC(=O)Nc1ccc2c(c1)ncn2C`, the “activity change, negative = growth inhibition” value was 5.53%.
Turning to `c1csc(-c2cn3c(n2)SCC3)c1`, the “activity change, negative = growth inhibition” value was 1.97%.
For the compound `O=C1NC[C@@H](CCCCN2CCN(CCc3ccc(O)cc3)C(=O)C2=O)N(CC2CCCCC2)C1=O`, the “activity change, negative = growth inhibition” value was 1.35%.
Turning to `O=C(N[C@H]1CC[C@H](CC(=O)N2CCCCC2)O[C@@H]1CO)c1cccc(F)c1`, the “activity change, negative = growth inhibition” value was -29.4%.
For `Cn1cc(S(=O)(=O)NC(c2ccccc2)c2ccccc2)c(=O)n(C)c1=O`, the “activity change, negative = growth inhibition” value is -14.7%.
The same measure, in the same setting: the figure for `O=C(Nc1cc(-c2nn(CC(=O)N3CCCCC3)c(=O)c3ccccc23)ccc1N1CCOCC1)c1ccc(Cl)cc1` is -5.93%.
In the case of `CN1CCN(c2ccc(CNS(=O)(=O)c3cccc(F)c3)cc2)CC1`, the “activity change, negative = growth inhibition” value is -2.6%.
Consider `CC(C)CCN1CCN(Cc2ccc(C(F)(F)F)cc2)CC1CCO` (stereo not drawn), for which the “activity change, negative = growth inhibition” value is -29.5%.
On the same count and under the same terms, for `O=C(NOCc1ccccc1)c1cccc([N+](=O)[O-])c1` the value was 9.86%; for `CCOc1ccccc1N(CC(=O)Nc1ccccc1C(=O)OC)S(C)(=O)=O`, -2.34%.
The same measure, in the same setting: the figure for `C#CCCCc1nc2ccccc2c(=O)n1N` is 19.6%; for `Cc1ccc(C(=O)CN2C(=O)NC3(CCOc4ccccc43)C2=O)s1` (stereo not drawn) it is -10.5%; for `O=C1CCN(CCCc2ccccc2)CCN1CCO` it is 3.81%.
Turning to `Cc1nc2cccnc2nc1C`, the “activity change, negative = growth inhibition” value is 10.8%.
On the same count and under the same terms, for `COc1ccc(CSc2nnnn2-c2ccc(O)cc2)cc1F` the value was -50.4%.
The same measure, in the same setting: for `C=CCN(CC=C)C(=O)COC(=O)c1n[nH]c2ccccc12` the value was -1.43%; for `COc1ccc(NC(=O)N2CCCn3nc(C)cc32)cc1OC`, 9.85%.
Same read-out and setting: the figure for `CN(CC(=O)Nc1cccc(F)c1)C(=O)CC1CCCC1` is -4.08%.
For `CCOC(=O)c1sc(-c2cccc([N+](=O)[O-])c2)cc1N`, the “activity change, negative = growth inhibition” value was 0.456%.
Consider `CCOc1ccc(CCNC(=O)CSc2cc(=O)n(C)c3ccc(Cl)cc23)cc1OCC`, for which the Potency was 18.4 µM (active).
As to `Cc1cc(OCCN2CCCC2)cc(C(C)C)c1`, the “activity change, negative = growth inhibition” value was -26.9%.
Turning to `Cc1ccc(NC(=O)c2ccc(Cl)nc2)cc1S(=O)(=O)N1CCOCC1`, the Potency is 10.3 µM (active).
Consider `Cc1cccc(CNS(=O)(=O)c2ccc(-c3cnc(C4CC4)o3)cc2)c1`, for which the Potency was 16.4 µM (active).
With `Cc1ccc(-n2c(SCC(=O)NCCC3=CCCCC3)nc3n[nH]c(C)c3c2=N)cc1Cl`, the Potency was 11.6 µM (active).
In the case of `COc1ccccc1CNS(=O)(=O)c1ccc2c(c1)NC(=O)CS2`, the “activity change, negative = growth inhibition” value is -27.9%.
Same read-out and setting: the figure for `CCN(C(=O)Cn1c(=O)nc(-c2ccccc2)c2cc(Cl)ccc21)c1cccc(C)c1` is 11.6%; for `C[C@H](NC(=O)OC(C)(C)C)c1nnc(SCC(N)=O)o1` it is 1.58%.
On to `Cc1[nH]c(C)c(S(=O)(=O)N2CCN(c3cccc(C(F)(F)F)c3)CC2)c1C(=O)N1CCCCC1`, for which the Potency was 14.6 µM (active).
For the compound `C=CCn1c(=O)n(C)c2c(=O)n(C)c(=O)n(C)c21`, the “activity change, negative = growth inhibition” value is 22.4%.
As to `COc1ccc(OC)c(C(C)NC(=S)Nc2ccc(S(=O)(=O)Nc3ncccn3)cc2)c1` (stereo not drawn), the “activity change, negative = growth inhibition” value is 3.28%.
On to `OC(COCC1COc2ccccc2O1)CN1CCN(c2ccc(F)cc2)CC1` (stereo not drawn), for which the Potency was 13 µM (active).
As to `Cc1cccc(N2CCN(C(c3ccc(N(C)C)cc3)c3nnnn3C(C)(C)C)CC2)c1C` (stereo not drawn), the “activity change, negative = growth inhibition” value is -11.5%.
Same read-out and setting: the figure for `COc1cccc(CC(=O)Nc2nc(-c3ccc(OC)c(OC)c3)cs2)c1` is -62.3%; for `CCOC(=O)N1CCN(C(=O)COC(=O)c2cccc(S(C)(=O)=O)c2)CC1` it is -0.23%; for `CC(=O)Nc1ccc(NC(=O)CCN2C(=O)C3CC=CCC3C2=O)cc1` (stereo not drawn) it is -8.73%.
In the case of `COCCN1C(=O)C(=O)/C(=C(/O)c2ccc(S(=O)(=O)N3CCCCC3)cc2)C1c1ccc(OC)c(OC)c1` (stereo not drawn), the “activity change, negative = growth inhibition” value was 5.68%.
For `Cc1nc(-c2ccc(Cl)cc2)sc1C(=O)NN`, the “activity change, negative = growth inhibition” value was -22.1%.
Same read-out and setting: for `CC1CCN(C(=O)CCc2nnc3ccc(NCc4ccco4)nn23)CC1` the value was -29.9%.
On the same count and under the same terms, the figure for `COc1ccc(CCN2CC(C(=O)NCCN3CCNC3=O)CCC2=O)cc1` (stereo not drawn) is 2.06%.
Regarding `O=C(CN(C(=O)CNC(=O)c1cccs1)c1cccc(F)c1)NC1CCCCC1`, the “activity change, negative = growth inhibition” value is 3.13%.
Consider `COc1cc2c(-c3ccc4c(c3)OCO4)c(-c3ccsc3)oc(=O)c2cc1OC`, for which the Potency is 16.4 µM (active).
On to `Cn1c(=O)n(Cc2ccco2)c(=N)c2c3c(sc21)CCCC3`, for which the “activity change, negative = growth inhibition” value is -26.4%.
Still for that read-out and setting: for `CCc1ccccc1N1CN(Cc2ccco2)CNC1=S` the value was -8.58%.
Turning to `Cc1cc(C)c2c(c1)cc(C)c1nnc(SCC(=O)Nc3cc(C)on3)n12`, the Potency was 8.2 µM (active).
The same measure, in the same setting: the figure for `CC(=O)c1cccc(Nc2ccc3cc(S(=O)(=O)N4CCC(C)CC4)ccc3n2)c1` is 18.4 µM (active).
`CC(C)OC(=O)c1ccc(NCc2cc(O)ccc2O)cc1Cl`: the Potency is 2.91 µM (active).
Regarding `CCC1C(=O)NCCN1C(=O)c1ccc2nc(Cc3ccc(OC)cc3)oc2c1` (stereo not drawn), the “activity change, negative = growth inhibition” value is -10.2%.
On to `Cc1ccsc1C(=O)NCCc1ccco1`, for which the “activity change, negative = growth inhibition” value is -2.34%.
Still for that read-out and setting: for `COc1ccc(S(=O)(=O)N2CCC(C(=O)NCc3ccco3)CC2)cc1C` the value was -7.74%.
